An excerpt weighted towards active compounds, which were near 6.5% of everything screened.
FMDV antiviral = blocks foot and mouth disease virus; Potency, µM (doses to about 57.9 µM), without a hit: at the highest dose activity change, negative = inhibition, most hits filed as inhibitors; 410,000 compounds, 1.2% hits; FMDV antiviral cell-based qHTS; calls by dose curve; tested in HEK293T cells; also: read-out not given here; potency is read from the fitted curve at half-maximal effect; nearly all actives have a fitted effect of over 45% in size
HCMV inh = blocks human cytomegalovirus replication; HFF cells, HCMV-luciferase reporter, 72 h; active compounds read low; activity change, negative = inhibition, % at 57.5 µM; 410,000 compounds, 4.5% hits; AID 1259415; in the data active = activity change below about -60%; inconclusive = no clear call, values can overlap the other calls; inactive = above about -39%
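Cell-based, HFFs, 1000 cells/well, 16 h 37C; cpds in DMSO + HCMV-luc, MOI 1 PFU/cell; 72 h 37C; OneGlo luminescence after 5 min RT; norm. to buffer vs Salinomycin 10uM.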
Lassa entry inh = inhibitors of Lassa virus binding or cell entry | Lassa virus pseudotype entry inhibition, cell reporter | 300,000 compounds, 1.2% hits | Potency, µM (highest dose often 37.9 µM), for the others: at the highest dose activity change, negative = inhibition, usual class: inhibitors; calls by dose curve; tested in HEK293 cells; also: potency is read from the fitted curve at half-maximal effect; nearly all actives have a fitted effect of over 50% in size
Marburg entry inh = blocks Marburg virus binding to or entry into cells; Marburg virus pseudotyped entry inhibition, cell reporter; AID 540276; Potency, µM (titrated, usually from 37.8 µM), inactives show at the top dose activity change, negative = inhibition, most hits filed as inhibitors; 300,000 compounds, 1.8% hits; calls by dose curve; tested in HEK293 cells; also: potency is read from the fitted curve at half-maximal effect
Vaccinia Venus = vaccinia inhibition (Venus reporter); Vaccinia virus Venus reporter expression, fluorescence; Potency, µM (series often up to 36.5 µM), inactives show at the highest dose activity change, negative = inhibition, most hits filed as inhibitors; 330,000 compounds, 0.46% hits; calls by dose curve; tested in A549 cells; also: potency is read from the fitted curve at half-maximal effect; nearly all actives have a fitted effect of over 30% in size
Vaccinia mCherry = vaccinia inhibition (mCherry reporter); Vaccinia virus mCherry reporter infection, fluorescence; Potency, µM (top dose mostly 36.5 µM), inactives show top-dose activity change, negative = inhibition, hits mostly inhibitors; 310,000 compounds, 0.63% hits; AID 720579; calls by dose curve; tested in A549 cells; also: potency is read from the fitted curve at half-maximal effect; nearly all actives have a fitted effect of over 35% in size
Starred values were filed as active, the others as inactive; i = inactive; ? = inconclusive; nt = no result given; + = active, no number; ! = not confirmed by another sample; [ ] = another dose, or the depositor's remark. % is scaled to controls: 0 for no effect and ±100 for the full control effect.

SMILES | FMDV antiviral | HCMV inh | Lassa entry inh | Marburg entry inh | Vaccinia Venus | Vaccinia mCherry
CCc1c(C)nc2ncnn2c1N1CCC(C(=O)Nc2ccc(C)cc2)CC1 | -24% | -86* | -25% | ? | -28% | -10%
CCC1C(=O)NCCN1Cc1ccc2c(c1)CN(Cc1ccc3c(c1)OCCO3)CCO2 (stereo not given) | -3% | nt | nt | nt | -6% | -9%
O=P(Oc1ccccc1)(Oc1ccccc1)N1CCN(c2ccc(F)cc2)CC1 | -25% | 10 | ? | 10µM* | -17% | -22%
COc1cc(-n2c(N)c(C(=O)NCc3ccco3)c3nc4ccccc4nc32)cc(OC)c1OC | -13% | -39 | -18% | ? | nt | nt
COc1ccc(N2CCN(C(=O)CSc3ccc(C)cc3)CC2)cc1 | 7% | -5 | 14% | 20%[14.2 µM] | -7% | -6%
COc1ccc(C(=O)N2CCCCCC2)cc1OC1CCN(C(C)=O)CC1 | -7% | -78* | 0% | 7% | -4% | -15%
CC(C1CC1)N(Cc1ccccc1)C(=O)NC(=O)c1ccc(F)cc1 (stereo not given) | 12% | 20 | 11µM* | 5% | -26% | -3%
CCn1c(C)c(C(C)=O)c(NCc2ccccc2)nc1=S | 51% | -81* | 10% | -27% | -8% | -19%
Cc1cc(S(=O)(=O)c2ccc([N+](=O)[O-])cn2)ccc1Br | 8.9µM* | -98* | ? | 10µM* | -21% | -3%
Cc1nn(C)c(Oc2ccccc2)c1CCNC(=O)CC(C)C | -13% | -2 | -9% | -18%[46.1 µM] | -11% | i
CCCOc1ccc(NC(=O)CC2C(=O)N(c3ccccc3)C(=O)N2CCC(C)C)cc1 (stereo not given) | -6% | 12 | 3%[46.1 µM] | nt | -17% | -7%
Cc1ccc(S(=O)(=O)N2CCOCC2)cc1C(=O)Nc1ccccc1C(=O)O | -6% | -9 | ? | 5%[46.1 µM] | -14% | -7%
O=C(CCNNC(=O)c1ccncc1)NCc1ccccc1 | -25% | -103* | ? | ? | -10% | -13%
CN1CCN(CC(=O)N2N=C(c3cccs3)CC2c2ccco2)CC1 (stereo not given) | -7% | 0 | ? | -2% | -3% | i
CCN(CC)S(=O)(=O)c1cc(NC(=O)CSc2nnc(N)s2)ccc1C | -12% | 5 | nt | nt | nt | nt
COc1ccc(NS(=O)(=O)c2cc(NC(=O)c3cc(F)c(F)cc3Cl)ccc2N2CCOCC2)cc1 | 72% | -24 | nt | nt | nt | nt
Cc1ccc(C2CCN(C(=O)c3cnn(-c4ccc(C)c(C)c4)c3C3CCN(C(=O)OC(C)(C)C)CC3)C2)cc1 (stereo not given) | ? | 0 | ? | nt | -26% | -29%
COc1cc(C2C(C#N)=C(N)Oc3c2ccc2ccccc32)ccc1OCC(=O)Nc1cccc(C)c1 (stereo not given) | ? | 40 | 10µM* | ? | ? | -20%
O=[N+]([O-])c1cccc(/C=N/Nc2cc(Cl)nc(-c3ccccc3)n2)c1 | ? | -14 | 10µM* | -3%[46.1 µM] | -14% | nt
CCOc1ccccc1CNC(=O)CCn1c(=O)c2cccn2c2ccc(F)cc21 | -14% | ? | -3%[46.1 µM] | nt | -3% | 1%
O=C(COC(=O)CNC(=O)c1ccco1)Nc1ncc(Cl)cc1Cl | -2% | -100* | nt | nt | nt | nt
COc1ccc(/C=C2\CCC(C3CCCC3)C2=O)cc1Cn1cccn1 (stereo not given) | 9% | -32 | -10% | ? | -14% | i
CCOC(=O)C1(Cc2ccccc2)CCN(Cc2cccn2-c2cccnc2)CC1 | ? | -15 | nt | nt | nt | nt
Cc1ccc(N2C(=O)c3cccc4c(N)ccc(c34)C2=O)c2cccnc12 | -17% | + | nt | nt | nt | nt
Cc1n[nH]c(C)c1CCc1nc2c3ccccc3nc(SCC(=O)Nc3ccccc3F)n2n1 | -12% | -73* | -15% | ? | ? | ?
SMILES | FMDV antiviral | HCMV inh | Lassa entry inh | Marburg entry inh | Vaccinia Venus | Vaccinia mCherry
O=C1NC(=O)C(=Cc2ccccc2[N+](=O)[O-])C(=O)N1 | -11% | -3 | 8% | 1% | 3% | 0%
CNc1cncc(-c2cccc(OC)c2F)n1 | 53% | 61 | nt | nt | -2% | i
Cc1cccc(N2CCN(C(=O)C3CCCN(S(=O)(=O)c4ccc5c(c4)oc(=O)n5C)C3)CC2)c1C (stereo not given) | 11µM* | ? | ? | ? | ? | ?
COc1ccc(CCNC(=O)C2CCCN(c3ncccn3)C2)cc1 (stereo not given) | 31% | -69* | 5%[46.1 µM] | 4%[46.1 µM] | -3% | -2%
CCOC(=O)CNC(=S)N(Cc1ccc(C)cc1)Cc1ccc(C)o1 | -8% | -82* | ? | ? | -10% | -16%
COc1ccc(N(C(=O)CCl)C(C(=O)NC2CCCCC2)c2cccnc2)cc1 (stereo not given) | 11µM* | -102* | 13µM* | ? | 2.8µM* | 11µM*
O=C(NCC(c1ccccc1)c1ccccc1)c1nn(-c2ccccc2F)nc1CO | 10µM* | -35 | ? | -9%[46.1 µM] | -21% | -22%
O=C(CN(c1cccc(C(F)(F)F)c1)S(=O)(=O)c1ccccc1)Nc1cccc(Cl)c1 | ? | -66* | -15%[46.1 µM] | nt | ? | ?
CC(C)CC(=O)NCC(c1ccc2c(c1)OCO2)N1CCN(c2ccccc2F)CC1 (stereo not given) | -19% | 19 | 1%[46.1 µM] | nt | 0% | -11%
Cc1cc(C)c2c(=O)cc(C(=O)Nc3sc4c(c3C(=O)NCC3CCCO3)CCCC4)oc2c1 (stereo not given) | -2% | -1 | 13%[46.1 µM] | 9%[46.1 µM] | -3% | 6%
CN(C)CCNc1nc2sc3c(c2c(=O)n1-c1ccc(F)cc1)CCCCC3 | -13% | 45 | ? | ? | -18% | -11%
C[N+](C)(C)c1ccc(/C=C2\C=Cc3ccccc32)cc1 | nt | nt | nt | nt | -18% | 9%
CCc1c(C)nc2ncnn2c1N1CCCC(C(=O)NCCc2ccc(OC)cc2)C1 (stereo not given) | ? | -68* | -20% | -19% | nt | nt
CSCCC(c1nnnn1C1CCCCC1)N1CCC(n2c(=O)[nH]c3ccccc32)CC1 (stereo not given) | ? | -93* | nt | nt | -7% | -5%
CC(C)C(=O)Nc1ccc(COc2ccccc2CN(Cc2ccccc2)C(=O)OC(C)(C)C)cc1 | -15% | -74* | nt | nt | 6% | ?
CC(=O)Nc1ccc(S(=O)(=O)Nc2ccc3nc(C)sc3c2)cc1 | -11% | -76* | ? | ? | 8% | -17%
CCOC(=O)c1ccc(NC(=O)Nc2nc3ccccc3s2)cc1 | 0% | -35 | nt | nt | -20% | -7%
Cc1ccc(N(CC(O)Cn2c3ccccc3c3ccccc32)S(C)(=O)=O)cc1 (stereo not given) | nt | 59 | -16% | ? | 7% | -7%
COCc1ccc(CN2Cc3cc(Cl)ccc3OC(C)C2)o1 (stereo not given) | -7% | nt | nt | nt | -3% | -8%
Cn1cccc1/C=C1/C(=O)NC(=O)N(Cc2ccc(F)cc2)C1=O | ? | -31 | 1%[46.1 µM] | -23%[46.1 µM] | 23% | i
Cc1ccc(C(C[N+](=O)[O-])c2c(-c3ccccc3O)[nH][nH]c2=O)cc1 (stereo not given) | ? | -75* | -1% | ? | -8% | -17%
Cc1nc(CC(=O)c2c(C)cc(O)cc2O)cs1 | nt | -71* | 0% | 4% | -13% | -4%
O=C(CSC1c2ccccc2-c2ccccc21)N/N=C/c1ccccc1O | ? | -96* | 12µM* | 8.2µM* | nt | nt

From PubChem BioAssay
